Reference: PubChem BioAssay

Each compound was assayed against Nuclear receptor coactivator 1 (Homo sapiens) (UniProt Q15788) (assay: SRC1 coactivator transcriptional activity inhibitors, confirmation, cell-based, luminescence, quadruplicate (AID 588820;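 further: 0% = DMSO wells and 100% = gossypol 36 µM treated wells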)). Conditions: HEK293 GAL4-SRC1 luciferase reporter, at 3.6 µM, stronger effect = higher value;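 active means mean inhibition above 46.68%, the untreated control wells mean plus 3 SD; inactive means the rest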.
Chain of Nuclear receptor coactivator 1 (Homo sapiens) (Q15788 whole entry, looked up, the tested form may be a part): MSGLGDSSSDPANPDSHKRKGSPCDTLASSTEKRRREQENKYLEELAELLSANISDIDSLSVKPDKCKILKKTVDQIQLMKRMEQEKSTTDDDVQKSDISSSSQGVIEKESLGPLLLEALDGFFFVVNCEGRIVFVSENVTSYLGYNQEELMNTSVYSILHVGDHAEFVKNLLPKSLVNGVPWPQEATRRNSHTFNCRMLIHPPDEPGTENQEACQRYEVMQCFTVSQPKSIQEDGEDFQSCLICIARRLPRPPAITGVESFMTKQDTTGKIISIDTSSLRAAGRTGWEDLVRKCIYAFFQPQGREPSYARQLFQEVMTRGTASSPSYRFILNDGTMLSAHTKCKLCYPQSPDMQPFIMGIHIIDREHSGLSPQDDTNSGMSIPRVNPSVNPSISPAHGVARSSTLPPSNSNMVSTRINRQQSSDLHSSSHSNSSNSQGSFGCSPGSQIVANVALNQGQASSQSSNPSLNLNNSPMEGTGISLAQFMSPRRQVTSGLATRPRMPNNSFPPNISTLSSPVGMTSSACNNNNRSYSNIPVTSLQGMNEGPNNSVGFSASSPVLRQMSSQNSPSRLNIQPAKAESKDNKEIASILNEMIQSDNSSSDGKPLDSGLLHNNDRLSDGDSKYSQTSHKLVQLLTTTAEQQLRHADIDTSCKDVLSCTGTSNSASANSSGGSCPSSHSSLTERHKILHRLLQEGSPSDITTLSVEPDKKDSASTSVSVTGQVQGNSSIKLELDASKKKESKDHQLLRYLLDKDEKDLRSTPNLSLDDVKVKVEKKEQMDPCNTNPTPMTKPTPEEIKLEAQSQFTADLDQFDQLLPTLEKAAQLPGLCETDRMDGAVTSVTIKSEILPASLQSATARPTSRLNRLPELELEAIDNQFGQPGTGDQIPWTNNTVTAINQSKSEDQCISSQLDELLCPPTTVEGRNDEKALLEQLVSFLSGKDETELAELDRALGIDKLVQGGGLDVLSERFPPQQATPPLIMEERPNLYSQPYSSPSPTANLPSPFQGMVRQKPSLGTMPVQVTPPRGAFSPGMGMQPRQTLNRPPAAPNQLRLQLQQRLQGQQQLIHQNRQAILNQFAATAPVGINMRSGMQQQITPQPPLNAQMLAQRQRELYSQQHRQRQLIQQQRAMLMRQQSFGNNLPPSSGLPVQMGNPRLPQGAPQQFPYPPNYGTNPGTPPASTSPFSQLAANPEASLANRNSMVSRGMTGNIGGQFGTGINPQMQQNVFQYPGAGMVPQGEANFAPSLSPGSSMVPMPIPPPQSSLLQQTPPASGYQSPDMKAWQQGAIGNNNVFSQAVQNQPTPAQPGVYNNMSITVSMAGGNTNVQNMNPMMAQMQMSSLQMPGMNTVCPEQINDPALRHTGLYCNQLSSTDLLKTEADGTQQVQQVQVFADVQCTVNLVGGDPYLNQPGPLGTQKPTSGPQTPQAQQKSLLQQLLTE

inhibition, inactive:
Cc1sc2ncnc(N3CCC(C(=O)Nc4cc(S(C)(=O)=O)ccc4Cl)CC3)c2c1C 14.9%, CCN(C(=O)c1cccc(S(=O)(=O)N(C)C)c1)C12CC3CC(CC(C3)C1)C2 14.8%, Cc1ccc(S(=O)(=O)NCc2ccc3c(c2)OCO3)cc1C -20.8%, COc1ccc(S(=O)(=O)N(C)c2ccc(C(=O)NCc3ccco3)cc2)cc1OC -12.2%, COc1cc(OC)c(OC)cc1/C=C1\CC(C)C/C(=C\c2cc(OC)c(OC)cc2OC)C1=O (stereo not given) -33.6%, Cc1cc(C)c(S(=O)(=O)N2CCCC2=O)c(C)c1N(C)S(C)(=O)=O 0.14%, COCCn1c(C)cc(C(=O)CSc2nc3ccccc3s2)c1C -45.7%, CN(Cc1ccc(OC(F)F)cc1)C(=O)c1cccc(S(=O)(=O)N2CCN(Cc3ccccc3)CC2)c1 -14%, Cn1cc(S(=O)(=O)Nc2ccc(OC(F)(F)F)cc2)c(=O)n(C)c1=O 6.39%, CN1CCN(c2ccc(CNS(=O)(=O)c3ccc(F)cc3Cl)cc2)CC1 -2.89%, COc1ccc(C(=O)Nc2ccc(Cl)c(S(=O)(=O)N3CCOCC3)c2)cc1 -18.1%, O=C(O)CN1C(=O)/C(=C\c2ccccc2OCc2ccc(Cl)cc2Cl)SC1=S 32%, CN=C(C)/C(C(=O)OC)=C(/O)c1c(F)cccc1F -28.3%, C/C(=N\NC(=O)Cc1ccc(Cl)cc1)c1ccccn1 -28.3%, c1ccc(-c2nc(NCCCn3ccnc3)c3ccccc3n2)cc1 -10.8%, CC1(c2ccccc2)NC(=O)N(CC(=O)Nc2cc3c(cc2Br)OCCO3)C1=O (stereo not given) -11.8%, CC(C)(C)c1cc(C(=O)C[n+]2ccc(C(=O)NCCCO)cc2)cc(C(C)(C)C)c1O -6.91%, Cc1ccc(CNc2ncnc3ccc(-c4ccc(CO)o4)cc23)o1 11.8%, COc1ccccc1C(NC(C)=O)c1cc(Cl)c2cccnc2c1O (stereo not given) 31.7%, COc1ccc(Cc2nnc(NC(=O)c3cc(OC)c(OC)c(OC)c3)s2)cc1OC -22.8%, COc1cc(-c2cnc3c(NC(C)=O)cc(-c4ccc(N5CCN(C)CC5)cc4)cn23)cc(OC)c1OC -17.8%, Cc1ccc(-c2nc(-c3ccccc3)no2)c(Cl)c1 -51.6%, O=C(NCc1ccccc1)c1cc(S(=O)(=O)N2CCCCC2)ccc1N1CCOCC1 -1.88%, COc1ccc(CNC(=O)c2ccc(N3CCC4(CC3)CC(c3ccc(Cl)cc3)=NO4)c([N+](=O)[O-])c2)cc1 6.27%, COc1cc(C(=O)OCC(=O)NC(N)=O)cc(CN2C(=O)c3ccccc3C2=O)c1OC -10.9%, Cc1ccc(S(=O)(=O)N(C)C)cc1NC(=O)COC(=O)CCC1CCCC1 8.06%, Cc1ccc(C(C(=O)NCc2ccccc2)N(Cc2cccs2)C(=O)c2ccc3c(c2)OCCO3)cc1 (stereo not given) -21.8%, CCCn1c(=O)c(C(=O)NC(C)c2ccccc2)c(O)c2ccccc21 (stereo not given) -10.4%, Cn1ccnc1SCC(=O)NC1(C#N)CCCCC1 -19.4%, CSc1sc(C(=O)NC(=O)NCc2cccnc2)c(C)c1-c1ccon1 3.32%, O=C(NC1CCCC1)C1CCN(C(=O)c2cccc(Cl)c2)CC1 -22.6%, NC(=O)c1nsc(C(=O)N(c2ccccc2F)C(C(=O)NCc2ccc(F)cc2)c2ccc(O)cc2)c1N (stereo not given) -23.1%, CN1CCN(c2ccc(Cl)cc2NC(=O)CC2OC(=O)c3ccccc32)CC1 (stereo not given) -37.2%, O=C(CN1CCN(Cc2ccc(Cl)cc2)C1=O)NCCCN1CCOCC1 -13.2%, COc1ccc(CCNC(=O)[C@H](CCSC)NC(=O)N2CCn3c2nc2ccccc23)cc1OC 1.44%, COc1ccc(-c2cc(C(=O)NCCCN3CCOCC3)c3ccccc3n2)cc1OC -12.4%, Cc1cccc(C)c1NC(=S)N(CCN(C)C)Cc1cccs1 -19.4%, c1ccc(CC2CCN(c3ncnc4sccc34)CC2)cc1 -13.8%, COc1ccc2nc(N3CCN(C(=O)c4ccc5ncsc5c4)CC3)sc2c1 -5.74%, CSc1nccc(Oc2cncc(Cl)c2)n1 8.08%
